Compound activity deposited in PubChem by National Center for Advancing Translational Sciences (NCATS).
Compounds with a hit are over-represented: about 18% of the library has one in this group of screens.
TDP1 cell CPT – DT40-hTDP1 cell growth loss with CPT | Potency, µM (titrated, usually from 46.2 µM), without a hit: at the highest dose activity change, negative = growth inhibition, actives largely listed as inhibitors | chicken DT40 Tdp1-/-;hTDP1 cells + 20 nM CPT, ATP luminescence, 48 h | 420,000 compounds, 12% hits; further: potency means the concentration at half of the fitted maximal effect; nearly all actives have a fitted effect of over 55% in size
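Chicken DT40 Tdp1-/- cells stably complemented with human TDP1 were seeded at 400 cells/well in medium containing 20 nM camptothecin, exposed to pin-transferred compounds, and grown at 37 °C for at least 48 hr. Viability was read as ATP luminescence.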
VP16 counter – Gal4-VP16 reporter inhibition counter-screen; Drosophila S2 Gal4-VP16 UAS-luciferase, luminescence, 20 h; Potency, µM (series often up to 53.6 µM), for the others: top-dose activity, negative = inhibition, usual class: inhibitors; 310,000 compounds, 3.5% hits; AID 2546;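 further: Gal4-VP16 expression switched on by copper sulfate through the metallothionein promoter; potency means the concentration at half of the fitted maximal effect; nearly all actives have a fitted effect of over 50% in size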
IL-1B inflam inh – inflammasome signaling inhibition, IL-1 beta readout; THP-1 LPS/ATP IL-1B secretion, AlphaLISA, 16 h; hits give low values; activity change, % at 57.5 µM; 360,000 compounds, 4.7% hits; in the data active means activity change below about -50%; inconclusive means mostly about -30% to -49%
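Secreted IL-1B measured by AlphaLISA bead assay after 16 h compound exposure of THP-1 cells; compounds (final up to 57.5 uM) added 1 h before LPS (250 ng/mL) and ATP (1.25 mM) stimulation; lower signal means less secretion.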
LDHA block – blocks human lactate dehydrogenase A; purified LDHA, NADH/diaphorase-resazurin fluorescence; hits give low values; activity change, % (values are at about 110 or 230 µM); 480,000 compounds, 0.15% hits; P00338; in the data active means activity change below about -30%; inconclusive means mostly about -25% to -30%;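 further: plate controls were DMSO wells for no effect and wells without enzyme for full effect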
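Resorufin fluorescence (ex540/em590), read at 0 and 20 min after diaphorase/resazurin addition, reports the NADH left after a 5 min room-temperature reaction of 2 nM human LDH5 with 0.06 mM NADH and 0.2 mM pyruvate.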
RORgamma inh – inhibitors of mouse ROR gamma transcriptional activity. P51450. Drosophila S2 Gal4-RORgamma UAS-luciferase reporter, 20 h. Potency, µM (titrated, usually from 53.6 µM), for inactives: at the highest dose activity change, negative = inhibition, actives largely listed as inhibitors. 310,000 compounds, 5.4% hits. AID 2551; further: potency means the concentration at half of the fitted maximal effect; nearly all actives have a fitted effect of over 60% in size
Target sequence (P51450 whole entry, looked up, the tested form may be a part): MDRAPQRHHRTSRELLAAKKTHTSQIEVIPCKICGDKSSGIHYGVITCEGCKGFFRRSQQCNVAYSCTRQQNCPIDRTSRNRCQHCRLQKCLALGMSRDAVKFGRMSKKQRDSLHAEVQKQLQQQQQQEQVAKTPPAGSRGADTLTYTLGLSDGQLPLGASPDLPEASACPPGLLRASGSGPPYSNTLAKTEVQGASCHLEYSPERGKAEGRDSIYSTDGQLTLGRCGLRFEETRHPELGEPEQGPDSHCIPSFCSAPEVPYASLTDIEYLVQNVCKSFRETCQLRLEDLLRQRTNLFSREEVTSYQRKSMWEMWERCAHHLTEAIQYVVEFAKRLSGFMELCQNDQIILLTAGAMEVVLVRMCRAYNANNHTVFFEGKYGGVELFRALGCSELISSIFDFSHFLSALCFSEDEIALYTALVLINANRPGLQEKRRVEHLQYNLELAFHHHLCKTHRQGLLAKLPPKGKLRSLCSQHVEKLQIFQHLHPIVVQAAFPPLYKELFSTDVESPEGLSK
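ROR gamma transcriptional activity was tracked as Gal4-UAS luciferase output in stably transfected Drosophila Schneider cells, with compound added 1 hr before 700 uM copper sulfate induction and a 20 hr ambient-temperature incubation.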
TDP1 cell noCPT – qHTS for Inhibitors of human tyrosyl-DNA phosphodiesterase 1 (TDP1): qHTS in cells in absence of CPT; Potency, µM (titrated, usually from 46.2 µM), without a hit: top-dose activity change, negative = growth inhibition, actives largely listed as inhibitors; DT40 Tdp1-/- hTDP1 cells, no CPT, ATP luminescence, 48 h; AID 686978, 2013; 420,000 compounds, 15% hits; further: potency means the concentration at half of the fitted maximal effect; nearly all actives have a fitted effect of over 55% in size
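A cellular qHTS used chicken DT40 cells lacking endogenous Tdp1 but carrying stably transfected human TDP1. Compounds were applied without camptothecin, and cell growth kinetics were judged by ATP-dependent luminescence after ≥48 hr.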
The depositor's hits bear a star; ? = inconclusive; · = no result shown; [ ] = dose if it differs, or a comment. Unless noted, the call rests on the fitted dose curve; in most records, active means well fitted curve in the direction sought with a large enough effect; inconclusive means small, poorly fitted or top-dose-only effect, or another doubt; inactive means no such curve, though single readings can be large; an effect the other way counts as inactive or inconclusive. Unless noted, on the % scale 0 is the no-effect control and ±100 the full control effect.

SMILES	TDP1 cell CPT	VP16 counter	IL-1B inflam inh	LDHA block	RORgamma inh	TDP1 cell noCPT
COc1ccc(CNC(=O)CC2CCN(C(=O)c3cn(-c4ccccc4)nc3C)CC2)cc1	·	·	·	7	·	·
CC(=O)Nc1nc2ccc(Br)cc2s1	13µM*	8%	-18	-4	?	?
Cn1c(=O)n(CCC(=O)NCc2nnc3n2CCC3)c2ccccc21	·	·	·	-6	·	·
CC(C)(C)NC(=O)CSC(=Nc1cccc(F)c1)NC#N	?	-14%	-97*	3	-28%	?
CN(C)C(=O)c1ccc(Nc2nc(-c3cccs3)nc3ccccc23)cc1	10µM*	-7%	-74*	-3	9%	7.3µM*
CN1/C(=C/C(=O)CSC(=S)N2CCCC2)C(C)(C)c2ccccc21	·	·	·	2	·	·
Cc1ccsc1CNc1ncnc2ccc(-c3c(C)noc3C)cc12	·	?	·	-5	?	·
COc1ccc(CNC(=O)CCc2c(C)nn(-c3ccc(N4CCCC4)nn3)c2C)c(OC)c1	0%	·	·	0	·	-12%
Cc1ccc(NC(=O)CSCC(=O)Nc2ccccc2N2CCCCC2)cc1	?	·	-63*	-1	·	?
Cc1ccc(NC(=O)c2cc3c(s2)CCC3)cc1S(=O)(=O)N1CCOCC1	?	-10%	?	0	?	?
COC(=O)Cc1c(C)c2ccc(O)c(C)c2oc1=O	·	·	·	2	·	·
C=CCSc1nc2c(c(=O)n(C)c(=O)n2C)n1Cc1ccccc1Cl	·	·	·	3	·	·
CCc1nnc2c3ccccc3nc(N3CCN(c4cc(C)ccc4C)CC3)n12	?	·	·	1	·	1.3µM*
CCOC(=O)c1cc(S(=O)(=O)N2CCN(c3ccccc3OC)CC2)[nH]n1	-15%	·	·	5	·	-17%
COc1cc(OC)c(/C=C/c2nccc3ccccc23)c(OC)c1	0.071µM*	·	·	17	·	0.1µM*
C/C(=N\NC1=NCCN1)c1ccc(Cl)cc1	1%	-1%	-28	-8	2%	-37%
ON(/C=C1\C=Nc2ccccc21)c1ccc(Br)cc1	·	·	·	0	·	·
Cc1cccc(C)c1OCCn1c(C2CC(=O)N(Cc3ccc(F)cc3)C2)nc2ccccc21 (stereo unspecified)	?	·	·	-2	·	18µM*
O=S(=O)(NCCCCNS(=O)(=O)c1cccc2cccnc12)c1cccc2cccnc12	3%	·	·	1	·	-22%
O=C(Cc1n[nH]c(=O)c2ccccc12)Nc1cccc2ccccc12	·	·	·	8	·	·
Cc1ccc(N/N=C2\CCS(=O)(=O)c3sccc32)cc1	-18%	4%	?	0	2%	-29%
O=C(CSCc1ccccc1)N1CCN(Cc2ccc3c(c2)OCO3)CC1	?	5%	?	-2	8%	?
Cc1ccc2c(c1)CCCN2C(=O)c1ccc(Br)o1	·	·	·	3	·	·
COc1ccc(CCN2C(=O)C3C4CC(C5C(C(N)=O)=NOC45)C3C2=O)cc1OC (stereo unspecified)	-5%	8%	0	-2	-1%	-16%
C=CCNC(=S)N/N=C(\C)c1ccc(-n2ccnc2)cc1	-23%	7.1µM*	?	-6	3.2µM*	-17%
SMILES	TDP1 cell CPT	VP16 counter	IL-1B inflam inh	LDHA block	RORgamma inh	TDP1 cell noCPT
CCC1NC(C(=O)O)Cc2c1[nH]c1ccccc21 (stereo unspecified)	7.3µM*	·	9	1	·	9.2µM*
CCNC(=O)C(C)Sc1ncc(-c2ccc(F)cc2)o1 (stereo unspecified)	·	·	·	-9	·	·
CCCN1C(=O)SC(CC(=O)Nc2ccc(Br)cc2)C1=O (stereo unspecified)	?	0%	-1	2	28%	13µM*
COc1ccc(Cl)cc1NC(=O)c1cc2ccc3ccc(C)[nH]c3c2n1	?	·	·	-7	·	23µM*
CC(=O)c1cccc(OCC(O)COc2cc3sc(C)nc3c3sccc23)c1 (stereo unspecified)	·	·	·	27	·	·
CC1(C(=O)NCC(F)(F)F)CCN1C(=O)Cc1ccc(-c2ccccc2)cc1 (stereo unspecified)	15µM*	·	6	1	·	?
CCC(C)(C)NC(=O)CSc1nc(Cc2ccccc2)nc2ccccc12	?	5%	-64*	0	?	?
CCCC1NC(=S)N(C2CCCCC2)C1=O (stereo unspecified)	-16%	?	8	-3	-40%[10 µM]	?
COC(=O)C1=C(C)NC(=S)NC1c1ccc(-c2ccccc2C(=O)OC)o1 (stereo unspecified)	?	-19%	-10	-4	18µM*	18µM*
CC(=O)c1c(C)[nH]c(C(=O)CSc2nnc(-c3ccccc3)o2)c1C	16µM*	-6%	6	-2	?	15µM*
COc1cc(C=O)ccc1Oc1ccc(S(=O)(=O)N2CCOCC2)cc1[N+](=O)[O-]	-10%	·	-57*	-5	·	-29%
CCOC(=O)c1ccc(N2CCCCC2)c(NS(=O)(=O)c2cccc(C(F)(F)F)c2)c1	?	-5%	0	1	2%	?
CCC(=O)OC1C(N(C)C)CC(C)O[C@H]1O[C@H]1[C@H](C)[C@@H](O[C@H]2CC(OC)[C@@H](O)C(C)O2)[C@H](C)C(=O)O[C@@H](CC)[C@](C)(O)[C@@H](O)[C@H](C)C(=O)[C@@H](C)C[C@]1(C)O (stereo partly specified)	·	-11%	·	·	8%	·
COc1cccc(Nc2nc(N)c(C(=O)c3cc(C)c(C)cc3C)s2)c1	·	·	·	-2	·	·
C=CCOc1cccc(/C=N/NC(=O)CN(c2cc(Cl)ccc2OC)S(=O)(=O)c2ccc(C)c([N+](=O)[O-])c2)c1	?	-1%	-7	-3	13%	16µM*
Cc1cc(/C=C(/C#N)C(=O)Nc2ccccc2)c(C)n1-c1cccnc1	?	-3%	-60*	-6	18%	?
COc1cc(NC(=O)CN2CCN(c3ccccn3)CC2)cc(OC)c1OC	-29%	0%	5	2	12%	-19%
O=C(NCc1ccccc1)C1CCN(C(=O)/C=C/c2cccc(C(F)(F)F)c2)CC1	·	·	·	-3	·	·
CC(C)NC(=O)NC(C)c1cccc(Cl)c1 (stereo unspecified)	·	·	·	-21	·	·
Cn1c(=O)c2c(nc(NCc3cccnc3)n2Cc2ccc(Cl)cc2)n(C)c1=O	?	0%	?	-1	22%	5.8µM*
CC(C)C(c1nnnn1C1CCCC1)N1c2ccccc2CC1C (stereo unspecified)	21µM*	-3%[0.365 µM]	-5	19	?	13µM*
Cc1ccc2cc(CCl)c(Cl)nc2c1C	·	·	·	10	·	·
CCOc1ccc(NC(=O)CSc2nc3nc(C)cc(C)n3n2)cc1	?	11µM*	-8	-4	?	?
Oc1cccc(Nc2nc(-c3ccccc3)nc3ccccc23)c1	?	-15%	-91*	0	-36%	?
